Assay results from PubChem BioAssay AID827 (SRMLSC, 2007).
The campaign covered roughly 140,000 compounds. About 1,700 (1.2%) were called active. For the sample, actives were picked, then their nearest neighbours and some compounds at random. A number with no mark means an inactive call.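 Rule for the calls: active = viability at or below a set limit, 4 SD under the median of all tested compounds (cut at about 3.7% in these data); inactive = the rest.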

Test: viability loss in PTEN-deleted colon tumor cells – cell-based, HCT116, CellTiter-Glo, primary screen (AID 827);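 note: PTEN knockout HCT116 line with beta catenin targeted HCT116 as companion control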
Details: HCT116 PTEN-null viability, 60 h, at 10 µM, active compounds read low

| Compound | viability |
| --- | --- |
| O=C(NNc1c2ccccc2nc2ccccc12)c1cc2ccccc2cc1O | 2.39% (active) |
| CC(C)n1c(C(O)c2ccccc2)nc2ccccc21 (configuration not stated) | 101% |
| COc1ccc(C(CCNCc2ccccc2F)c2ccc(F)cc2)cc1 (configuration not stated) | 10.1% |
| COc1cc(NC(=O)COC(=O)CSc2ccc3ccccc3c2)c(C)cc1[N+](=O)[O-] | 96.9% |
| CCCSc1nc2[nH]ncc2c(=O)[nH]1 | 90.6% |
| O=C(/C=C\c1cn(-c2ccccc2)nc1-c1cccs1)N1CCOCC1 | 67.3% |
| O=C(Nc1cccc2ccccc12)c1onc2c1CCCC2 | 0.29% (active) |
| CCOc1ccccc1C1CC(c2cccc(NS(C)(=O)=O)c2)=NN1C(=O)c1ccccc1 (configuration not stated) | 84.5% |
| O=C(CC1SC(=Nc2ccccc2)N(Cc2ccccn2)C1=O)Nc1cccc(Cl)c1 (configuration not stated) | 76.2% |
| O=C(NCCc1ccccc1)C1CCC(Cn2c(=O)c3ccccc3n(Cc3cccnc3)c2=O)CC1 (configuration not stated) | 63.7% |
| CCO/N=C(/C)c1c(O)cc(-c2ccccc2)n(-c2ccccc2)c1=O | 103% |
| CCC1CCc2c(sc(NC(C)=O)c2C#N)C1 (configuration not stated) | 95.5% |
| COc1ccc(/C=C2/C(=O)OCc3cc(OC)c(OC)cc32)c(OC)c1 | 71.4% |
| O=C(O)c1cccc(S(=O)(=O)Nc2ccc(O)cc2Sc2nc3ccccc3s2)c1 | 94% |
| CCCc1cc(=O)[nH]c(SCC(=O)N2CCN(S(=O)(=O)c3ccc(C)cc3C)CC2)n1 | 93% |
| O=C(Cn1cnc2ccccc21)N/N=C/c1ccco1 | 97.9% |
| COc1ccc(CCN(C(=O)COc2ccccc2)c2nc(-c3ccccc3)cs2)cc1OC | 74.5% |
| CC1=CC(C)(C)Nc2ccc(OC(=O)C(Cc3ccccc3)N3C(=O)C4CCCCC4C3=O)cc21 (configuration not stated) | 45.7% |
| CNC(=S)N/N=C/c1cn(Cc2ccc(C)cc2)c2ccccc12 | 49.9% |
| CC(=O)N1CCN(c2cccc(C)c2C)CC1 | 98% |
| Cc1cc(C(=O)COC(=O)CNC(=O)c2ccc(F)cc2)c(C)n1Cc1ccco1 | 96.4% |
| Cc1cc(F)ccc1S(=O)(=O)N1CCCOC1CNC(=O)C(=O)NCCC1=CCCCC1 (configuration not stated) | 93.5% |
| Cc1ccc(-n2[nH]c(C)c(/C=N/NC(=O)c3cccc([N+](=O)[O-])c3)c2=O)cc1C | 2.5% (active) |
| CCOc1ccc(S(=O)(=O)N(CC(=O)NCC(F)(F)F)Cc2ccco2)cc1 | 99.2% |
| CCCCCC(=O)Nc1ccc(C(=O)N/N=C/c2ccc([N+](=O)[O-])cc2)cc1 | 1.62% (active) |

| Compound | viability |
| --- | --- |
| N#Cc1ccc(C(=O)Nc2nc(-c3cccs3)c(C(=O)C(F)(F)F)s2)cc1 | 40.3% |
| CCCC(=O)Nc1ccc(C(=O)N/N=C/c2ccc[nH]2)cc1 | 80.1% |
| O=C(Nc1ccccc1)/C(=C/c1ccc([N+](=O)[O-])cc1)NC(=O)c1ccccc1 | 95.2% |
| Cc1c(C(=O)NCCCc2ccccc2)cccc1[N+](=O)[O-] | 44.8% |
| COc1cc(/C=C2\SC(=S)N(Nc3ncc(C(F)(F)F)cc3Cl)C2=O)cc(OC)c1OC | 88.8% |
| CCOC(=O)c1cccnc1NC(=O)c1ccncc1 | 101% |
| CC(=O)OC(C)C[N+](C)(C)C (configuration not stated) | 98.9% |
| Cc1ccc(C(=O)/C=C/Nc2ccc(S(=O)(=O)Nc3onc(C)c3C)cc2)cc1 | 92.7% |
| Cc1[nH]n(-c2cccc(Cl)c2)c(=O)c1/C=N/n1c(C)nc2ccccc2c1=O | 89.2% |
| COc1ccc(S(=O)(=O)Nc2ccc(O)c(Sc3nc4ccccc4s3)c2)cc1 | 78.8% |
| C/C(O)=C\c1nc(=O)c2c(C)cc(C)nc2n1-c1ccccc1 | 2.19% (active) |
| O=C(NCc1ccc2c(c1)OCO2)c1ccc2c(c1)C(=O)N(CC1CCCO1)C2=O (configuration not stated) | 1.19% (active) |
| CCN(CC)CCn1c(/N=C/c2cc(Br)ccc2O)nc2ccccc21 | 94% |
| Oc1ccc(Cl)cc1/C=N/c1nc2ccccc2[nH]1 | 93.9% |
| Cc1cc(C)cc(OCC(=O)Nc2nc3ccc([N+](=O)[O-])cc3s2)c1 | 103% |
| CN1CCN(CCCNC(=O)c2cc3c(=O)oc4ccccc4c3s2)CC1 | 109% |
| Cc1ccc(C(CC(=O)O)Nc2nc(N3CCCCC3)nc(N3CCCCC3)n2)cc1 (configuration not stated) | 99.5% |
| COc1ccccc1N1CCN(C(=O)CN(Cc2ccc(Cl)cc2)S(C)(=O)=O)CC1 | 68.5% |
| Cn1cc([N+](=O)[O-])c(C(=O)Nc2ccc3c(c2)OCCO3)n1 | 3.52% (active) |
| Cc1[nH]c2ccccc2c1C(=O)COC(=O)C(C)C | 112% |
| Cc1cc(C)c2c(n1)sc1c(=O)n(-c3ccccc3)c(=O)[nH]c12 | 97.1% |
| COC(=O)c1cc(C(=O)N(Cc2ccccc2)c2ccccn2)cc([N+](=O)[O-])c1 | 94.2% |
| Cc1ccc(OCc2nnc(SC3CCc4ccccc4C3=O)n2C)cc1 (configuration not stated) | 85.3% |
| COC(=O)C(NC(=O)c1ccc(OC)cc1)(Nc1ncc(S(=O)(=O)c2ccc([N+](=O)[O-])cc2)s1)C(F)(F)F (configuration not stated) | 72.2% |
| CCCN=C1NC(=O)C(CC(=O)NCCc2ccc(OC)c(OC)c2)S1 (configuration not stated) | 96.5% |

| Compound | viability |
| --- | --- |
| CC(C)(C)C1CCC(OC(=O)CCC(=O)Nc2ccccc2)CC1 (configuration not stated) | 87% |
| O=C(CCCN1C(=O)c2cccc3cccc(c23)C1=O)N1CCN(Cc2ccc3c(c2)OCO3)CC1 | 89.4% |
| O=C1C2C3C=CC(C4CC34)C2C(=O)N1c1nccs1 (configuration not stated) | 101% |
| COc1ccc2nc(NC(=O)[C@@H]3CCCN3C(=O)c3cccs3)sc2c1 | 85.2% |
| CCCNC(=O)OC[C@H]1O[C@H](CCO/N=C/[C@@H](NS(=O)(=O)c2ccc(C)cc2)[C@H](C)/C=C/CC(=O)OC)C=C[C@@H]1Oc1ccc(OC)cc1 | 0.23% (active) |
| COc1ccccc1OCC(=O)OCn1c(SC)nnc(C)c1=O | 98.3% |
| N=c1c2c(-c3ccccc3)c(-c3ccccc3)n(Cc3ccccc3)c2ncn1CCCO | 1.76% (active) |
| COc1ccccc1CNC(=O)CN1CCC(n2cnc3cc(F)ccc32)CC1 | 101% |
| c1ccc2cc3c(NCCN4CCOCC4)ccnc3cc2c1 | 3.31% (active) |
| CCOCCCNC(=O)C(=O)NCCCOCC | 102% |
| Cc1ccc(NC(=O)CC2S/C(=N/N=C3\CCCc4ccccc43)NC2=O)cc1 (configuration not stated) | 65.5% |
| Cc1nc(C)c(C(=O)Nc2cccc(C)c2C)o1 | 109% |
| Cc1ccc(-n2c(SCC(=O)N/N=C/C=C/c3ccccc3[N+](=O)[O-])nc3ccccc3c2=O)cc1 | 85.4% |
| Cn1cc(/C=C/c2nc3ccccc3c(=O)n2-c2cccc([N+](=O)[O-])c2)c2ccccc21 | 62.3% |
| O=C(NNC1=NCCC1)c1cccc(S(=O)(=O)N2CCCCC2)c1 | 96.7% |
| OC(CNCC1CCCO1)Cn1c2ccc(Br)cc2c2cc(Br)ccc21 (configuration not stated) | 1.31% (active) |
| CCOC(=O)C1=C(C)N=c2s/c(=C\C(=O)OC)c(=O)n2C1c1ccc(OC)cc1 (configuration not stated) | 95.2% |
| O=[N+]([O-])c1cccc(S(=O)(=O)N2CCCCCC2)c1 | 86.5% |
| O=C(NNc1ccccc1Cl)C(O)(c1cccc(C(F)(F)F)c1)c1cccc(C(F)(F)F)c1 | 1.89% (active) |
| O=C(CN1CCN(S(=O)(=O)c2ccc(Br)cc2)CC1)Nc1ccccc1C(=O)c1ccccc1 | 64.5% |
| CC(C)/C=N/NC(=O)c1cc(Br)ccc1O | 89% |
| NC(N)=N/N=C/c1ccc(OCc2ccc(Cl)cc2Cl)cc1 | 1.56% (active) |
| O=C(COC(=O)/C(=C/c1cccs1)c1cccs1)NCc1ccccc1Cl | 91.8% |
| Cc1ccc(-c2nn(-c3ccccc3)cc2C(=O)Nc2cccc(S(=O)(=O)N3CCOCC3)c2)cc1 | 89.5% |
| O=C(CC(O)(C(F)(F)F)C(F)(F)F)Nc1ccc(Cl)c(Cl)c1 | 2.05% (active) |

| Compound | viability |
| --- | --- |
| CCOC(=O)c1c(C)[nH]c2c1-c1ccccc1C(=O)C2=O | 1.66% (active) |
| COc1ccc(OC)c(C2C3=C(N=c4s/c(=C\c5cccc(O)c5)c(=O)n42)c2ccccc2CC3)c1 (configuration not stated) | 3.19% (active) |
| COc1ccc(OCc2cn3c(C)cc(C)nc3n2)cc1 | 99.6% |
| O=C(O)c1cnn2c(C(F)(F)F)cc(-c3ccccc3)nc12 | 95.3% |
| C=CCNC(=S)NNC(=O)c1ccc(Br)o1 | 94.9% |
| Cc1ccc2sc(NNC(=O)c3ccc4c(c3)OCCO4)nc2c1C | 68.3% |
| CCCc1nc2c([nH]1)C(c1cccnc1)C(C#N)=C(N)O2 (configuration not stated) | 98.7% |
| Nc1nc(NCCCN2CCOCC2)nc(Nc2ccccc2)c1[N+](=O)[O-] | 63.9% |
| Cc1cc(C(=O)N/N=C/c2cc([N+](=O)[O-])cc(C)c2O)n[nH]1 | 83% |
| Fc1ccccc1/C=C1\CCCC2=C1Nc1ncnn1C2c1ccccc1F (configuration not stated) | 2.48% (active) |
| O=C(Nc1ccc2c(c1)OCCO2)c1cnccn1 | 97.3% |
| O=[N+]([O-])c1ccc(C=Nc2ccc(Cl)cc2Cl)s1 | 2.41% (active) |
| Cc1cc2oc(C(=O)Nc3c(C)n(C)n(-c4ccccc4)c3=O)c(C)c2cc1Cl | 85% |
| CCOC(=O)C1=C(c2ccc(OC)cc2)C(=O)c2ccccc2C1=O | 1.48% (active) |
| CCN(CC)CCOc1ccc2c(c1)C(=NNC(=O)c1ccccn1)c1cc(OCCN(CC)CC)ccc1-2 | 0.61% (active) |
| CCOC(=O)/C(=C\c1ccc([N+](=O)[O-])cc1)C(=O)c1cc(C(C)=O)c(Nc2ccccc2)s1 | 1.45% (active) |
| COc1ccc(O[C@H]2C=C[C@@H](c3ccccc3)O[C@@H]2CO/N=C/C[C@@H]2C=C[C@H](OC(C)=O)[C@@H](COC(C)=O)O2)cc1 | 85% |
| COc1ccc(/C=C(/NC(=O)c2ccc(C)cc2)c2nc3ccccc3[nH]2)cc1OC | 99.4% |
| CCOC(=O)CN(Cc1ccc(OC)c(OC)c1)S(=O)(=O)c1ccc(OC)cc1 | 96.9% |
| Cc1nc(NCCN)c(C#N)c2c1COC(C)(C)C2 | 101% |
| CC(=O)c1c(C)[nH]c(C(=O)OCC(=O)Nc2sc3c(c2C#N)CCCC3)c1C | 66.9% |
| CCCCOc1ccc(C(=O)NCc2ccncc2)cc1 | 70.3% |
